Holding throughout (test): NCI-60 one-dose screen, 48 h (100 = growth as untreated, 0 = no growth, -100 = all killed)
The test system of one experiment is NCI-H460 lung. Particulars: 10 µM unless noted.
The next experiment concerns HOP-92 NSCLC. As to conditions: 10 µM unless noted.
A further experiment has as its system MALME-3M melanoma. Particulars: 10 µM unless noted.
Another experiment has as its system MDA-MB-231 breast. As to conditions: 10 µM unless noted.
The subject of the next experiment is RXF 393 renal. Particulars: 10 µM unless noted.
Another experiment has as its system UACC-257 melanoma. As to conditions: 10 µM unless noted.
The subject of another experiment is HT29 colon. As to conditions: 10 µM unless noted.
The next experiment concerns PC-3 prostate. As to conditions: 10 µM unless noted.
The test system of a further experiment is SK-MEL-5 melanoma. As to conditions: 10 µM unless noted.
In a further experiment the test system is SK-MEL-28 melanoma. Particulars: 10 µM unless noted.
The subject of another experiment is UO-31 renal. As to conditions: 10 µM unless noted.
In a further experiment the test system is CCRF-CEM leukemia. Particulars: 10 µM unless noted.
The next experiment has as its system SR leukemia. As to conditions: 10 µM.
In a further experiment the test system is OVCAR-4 ovarian. As to conditions: 10 µM unless noted.
The test system of the next experiment is IGROV1 ovarian. Particulars: 10 µM.
The next experiment concerns HS 578T breast. Particulars: 10 µM unless noted.
The subject of the next experiment is BT-549 breast. As to conditions: 10 µM.
The subject of a further experiment is SW-620 colon. As to conditions: 10 µM unless noted.
For another experiment, the system named is HCC-2998 colon. As to conditions: 10 µM unless noted.
The next experiment deals with KM12 colon. Particulars: 10 µM unless noted.

This is part of a sample that, as a whole, favours compounds with a hit. Of some 83,000 tested, about 20% had one in any assay.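 Cells were grown in 96-well plates and exposed to the test compound at a single concentration for 48 hours; results are reported as percent growth, with values below 10 considered active.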 Values without a mark were called inactive. Calls of active or inactive are those of the source.

The results in this text go back to PubChem BioAssay (NCI).

Consider `O=C(O)C1(Br)CC12c1ccccc1-c1ccccc12` (configuration not stated), for which the growth in the experiment with NCI-H460 lung was 111%; with HOP-92 NSCLC it was 100%; in the experiment with MALME-3M melanoma it was 100%; in the experiment on MDA-MB-231 breast, 115%; with RXF 393 renal, 99.5%; in the experiment on UACC-257 melanoma, 94.8%. Also, the growth in the experiment with HT29 colon was 104%; with PC-3 prostate, 100%; in the experiment on SK-MEL-5 melanoma it was 98.4%; in the experiment on SK-MEL-28 melanoma, 114%; in the experiment on UO-31 renal it was 82.4%; with CCRF-CEM leukemia, 97.4%. For the same compound, the growth with SR leukemia is 88.9%; with OVCAR-4 ovarian it was 107%; with IGROV1 ovarian it was 99.7%; with HS 578T breast it was 110%; in the experiment on BT-549 breast, 94.9%; with SW-620 colon, 111%. The growth was 106% in the experiment with HCC-2998 colon and 99.7% in the experiment on KM12 colon.
Consider `OC1CCCCC1N1CCC(c2ccccc2)CC1` (configuration not stated), for which the growth with NCI-H460 lung is 109%; in the experiment with MALME-3M melanoma it was 103%; with MDA-MB-231 breast, 119%; in the experiment with RXF 393 renal it was 124%; in the experiment with UACC-257 melanoma, 109%; in the experiment with HT29 colon, 97.3%. Besides, the growth was 91% with PC-3 prostate; 106% in the experiment on SK-MEL-5 melanoma; 103% in the experiment with SK-MEL-28 melanoma; 82.5% with UO-31 renal; 99.2% with CCRF-CEM leukemia; 94% in the experiment on SR leukemia. Further, the growth in the experiment on OVCAR-4 ovarian is 109%; in the experiment on IGROV1 ovarian it was 112%; in the experiment on HS 578T breast it was 108%; in the experiment with HCC-2998 colon, 93.2%; in the experiment with KM12 colon, 104%.
Consider `CCOc1c(Cl)cc(CNC(C)C(O)c2ccccc2)cc1OC` (configuration not stated), for which the growth was 75.1% with NCI-H460 lung; 27% in the experiment with HOP-92 NSCLC; 46.9% in the experiment on MALME-3M melanoma; 59.9% in the experiment on MDA-MB-231 breast; 67% with RXF 393 renal; 51.4% with UACC-257 melanoma. Besides, the growth was 53.1% in the experiment on HT29 colon; 57.2% in the experiment with PC-3 prostate; 82.7% in the experiment on SK-MEL-5 melanoma; 41.5% in the experiment with SK-MEL-28 melanoma; 92.6% with UO-31 renal; 77.7% in the experiment with CCRF-CEM leukemia. Besides, the growth in the experiment on SR leukemia was 10.8%; in the experiment with IGROV1 ovarian, 66%; with HS 578T breast, 67.5%; with BT-549 breast, 72.2%; in the experiment with SW-620 colon, 43.4%; in the experiment on HCC-2998 colon, 81.3%. Moreover, in the experiment on KM12 colon, the growth was 55.3%.
Take `Clc1ccc(SSC(Cl)(Cl)Cl)cc1`: the growth in the experiment with NCI-H460 lung was 101%; in the experiment with HOP-92 NSCLC it was 84.8%; in the experiment on MALME-3M melanoma, 95.7%; in the experiment on MDA-MB-231 breast it was 116%; in the experiment on RXF 393 renal, 112%; with UACC-257 melanoma it was 112%. The growth is 101% with HT29 colon; 88.9% in the experiment on PC-3 prostate; 110% with SK-MEL-5 melanoma; 120% in the experiment with SK-MEL-28 melanoma; 99.9% with UO-31 renal; 109% with CCRF-CEM leukemia. For the same compound, the growth in the experiment with SR leukemia is 107%; in the experiment with OVCAR-4 ovarian, 108%; with IGROV1 ovarian, 107%; with BT-549 breast, 121%; in the experiment with SW-620 colon, 97.6%; in the experiment with HCC-2998 colon, 110%. The growth in the experiment with KM12 colon is 108%.
With `Oc1ccccc1OB(Oc1ccccc1O)N(CCCl)CCCl`, the growth with NCI-H460 lung was 68.3%; in the experiment on HOP-92 NSCLC it was 74.5%; with MALME-3M melanoma, 89.9%; in the experiment with MDA-MB-231 breast, 71%; in the experiment on RXF 393 renal it was 94.9%; in the experiment on UACC-257 melanoma it was 84.4%. Besides, the growth is 85.9% in the experiment with HT29 colon; 82.8% with PC-3 prostate; 89.9% in the experiment with SK-MEL-5 melanoma; 110% in the experiment on SK-MEL-28 melanoma; 51.9% in the experiment with UO-31 renal; 18.4% in the experiment on CCRF-CEM leukemia. For the same compound, the growth is 36.5% in the experiment with SR leukemia; 96.8% with OVCAR-4 ovarian; 52.4% with IGROV1 ovarian; 106% with HS 578T breast; 49.4% in the experiment with BT-549 breast; 98.4% in the experiment with HCC-2998 colon. In addition, the growth in the experiment with KM12 colon was 69.4%.
Take `COC[CH2][Hg][C]#[C][Hg][CH2]COC`: the growth in the experiment on NCI-H460 lung was 94.4%; in the experiment on HOP-92 NSCLC, 111%; with MALME-3M melanoma, 104%; in the experiment with RXF 393 renal it was 59.4%; with UACC-257 melanoma it was 105%; in the experiment with HT29 colon, 100%. Further, the growth in the experiment with PC-3 prostate is 94.7%; with SK-MEL-28 melanoma, 90.1%; with UO-31 renal it was 92.8%; in the experiment with SR leukemia, 8.96% (active); in the experiment on OVCAR-4 ovarian, 61.2%; in the experiment with IGROV1 ovarian it was 80.2%. The growth in the experiment with HS 578T breast is 85.3%; with BT-549 breast it was 111%; in the experiment on SW-620 colon, 108%; in the experiment on HCC-2998 colon, 103%; in the experiment with KM12 colon, 85.5%.
Regarding `CC(=O)O[C@@H]1C2=C(C)C3(CC3)[C@@](C)(O)C(=O)C2=C[C@@]1(C)CO`, the growth is 2.34% (active) with NCI-H460 lung; -21.1% (active) in the experiment on HOP-92 NSCLC; -69.7% (active) with MALME-3M melanoma; -2.64% (active) in the experiment on MDA-MB-231 breast; -89.6% (active) in the experiment on RXF 393 renal; -34.7% (active) in the experiment with UACC-257 melanoma. In addition, the growth in the experiment on HT29 colon is 5.12% (active); with PC-3 prostate, 6.46% (active); in the experiment with SK-MEL-5 melanoma, -86.1% (active); in the experiment with SK-MEL-28 melanoma, -28.8% (active); in the experiment on UO-31 renal, -51% (active); in the experiment on CCRF-CEM leukemia, 10.9%. Moreover, the growth in the experiment with SR leukemia is 4.56% (active); in the experiment with IGROV1 ovarian it was 3.81% (active); with HS 578T breast it was -9.28% (active); in the experiment on BT-549 breast, -32.6% (active); in the experiment with SW-620 colon, 4.27% (active); in the experiment on HCC-2998 colon, -68.7% (active). For the same compound, the growth in the experiment on KM12 colon was 0.46% (active).
Take `CCC[CH2][Sn]1([CH2]CCC)[O]C(=O)c2cccc([N+](=O)[O-])c2C(=O)[O]1`: the growth in the experiment with NCI-H460 lung was -5.56% (active); in the experiment on HOP-92 NSCLC, -91.7% (active); in the experiment on MALME-3M melanoma, -88.4% (active); with MDA-MB-231 breast it was -89.1% (active); in the experiment with RXF 393 renal, -95.2% (active); in the experiment with UACC-257 melanoma it was -94.1% (active). The growth is -75% (active) in the experiment with HT29 colon; -67.5% (active) with PC-3 prostate; -89.8% (active) with SK-MEL-5 melanoma; -93.3% (active) in the experiment with SK-MEL-28 melanoma; -100% (active) with UO-31 renal; -47.7% (active) in the experiment with CCRF-CEM leukemia. Moreover, the growth was -31.6% (active) in the experiment on SR leukemia; -91.6% (active) with OVCAR-4 ovarian; -76% (active) in the experiment with IGROV1 ovarian; -11.6% (active) in the experiment with HS 578T breast; -99.6% (active) with BT-549 breast; -54.6% (active) in the experiment with SW-620 colon. Besides, the values for the growth with HCC-2998 colon and in the experiment on KM12 colon were -84.7% (active) and -83.9% (active), respectively.
As for `Oc1ccc(Br)cc1CN1CCN(Cc2ccc(Cl)cc2)CC1`, the growth in the experiment with NCI-H460 lung is 93.1%; in the experiment on HOP-92 NSCLC it was 24.8%; in the experiment on MDA-MB-231 breast, 49.2%; with RXF 393 renal it was 76.7%; in the experiment with UACC-257 melanoma, 86.7%; in the experiment with HT29 colon, 70.2%. Further, the growth in the experiment with PC-3 prostate was 54%; in the experiment with SK-MEL-5 melanoma, -3.7% (active); with SK-MEL-28 melanoma, 88.2%; in the experiment with UO-31 renal, 47.4%; in the experiment on CCRF-CEM leukemia it was 26.7%; with SR leukemia it was 22.7%. The growth in the experiment with OVCAR-4 ovarian was 65.5%; with HS 578T breast, 80.9%; with BT-549 breast it was 86.3%; in the experiment on SW-620 colon, 73.1%; with KM12 colon, 64.9%.
